Screens deposited in PubChem by several laboratories.
RecA intein inh – blocks M. tuberculosis RecA intein splicing. cell-free RecA intein splicing, fluorescence. inhibition, % (concentration not given with the values). 290,000 compounds, 0.75% hits. AID 2221; in the data active means inhibition above about 30%; inconclusive means no clear call, values can overlap the other calls;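 further: 0% = vehicle wells and 100% = reference inhibitor control wells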
Target sequence (P9WHJ3 whole entry, looked up): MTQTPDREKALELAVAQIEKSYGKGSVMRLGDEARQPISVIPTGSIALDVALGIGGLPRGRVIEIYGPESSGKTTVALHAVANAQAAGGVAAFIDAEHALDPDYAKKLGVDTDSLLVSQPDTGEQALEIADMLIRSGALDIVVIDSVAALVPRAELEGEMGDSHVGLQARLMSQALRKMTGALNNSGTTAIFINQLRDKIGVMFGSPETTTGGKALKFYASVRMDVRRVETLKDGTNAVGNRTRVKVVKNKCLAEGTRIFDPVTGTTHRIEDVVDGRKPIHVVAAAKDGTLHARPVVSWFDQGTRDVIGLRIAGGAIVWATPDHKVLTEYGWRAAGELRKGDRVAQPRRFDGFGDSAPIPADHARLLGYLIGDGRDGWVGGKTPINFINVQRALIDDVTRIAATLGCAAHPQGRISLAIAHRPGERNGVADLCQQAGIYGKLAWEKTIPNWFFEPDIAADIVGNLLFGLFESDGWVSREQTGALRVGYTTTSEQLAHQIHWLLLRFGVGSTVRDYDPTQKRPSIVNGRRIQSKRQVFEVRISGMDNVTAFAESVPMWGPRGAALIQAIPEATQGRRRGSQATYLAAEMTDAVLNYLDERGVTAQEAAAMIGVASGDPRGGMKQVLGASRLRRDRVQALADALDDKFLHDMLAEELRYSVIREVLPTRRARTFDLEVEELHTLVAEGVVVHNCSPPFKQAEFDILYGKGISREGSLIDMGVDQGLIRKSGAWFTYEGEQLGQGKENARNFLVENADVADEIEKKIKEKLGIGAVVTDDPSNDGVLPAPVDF
BJeLR lethal – BJeLR cell viability loss | BJeLR (HRASV12) viability, CellTiter-Glo ATP luminescence, 48 h | inhibition, % (no concentration beside the values) | 300,000 compounds, 0.17% hits; in the data active means inhibition above about 50%; inconclusive means no clear call, values can overlap the other calls
BioA inh-1 – BioA (M. tuberculosis) enzyme inhibition | purified M. tuberculosis BioA enzyme, plate reader | inhibition, % at 9.99 µM | 360,000 compounds, 0.096% hits | AID 602481; in the data active means inhibition above about 40%; inconclusive means no clear call, values can overlap the other calls
CCHF vOTU inh-1 – blocks the CCHF virus ovarian tumor domain protease. CCHFV vOTU protease, Pep-AMC fluorescence. inhibition, % at 11.5 µM. 370,000 compounds, 0.55% hits; in the data active means inhibition above about 30%; further: 0% = vehicle wells with enzyme and 100% = no enzyme wells
Mtb betalactam – beta-lactam sensitization of Mtb H37Rv | M. tuberculosis H37Rv growth with meropenem, percent inhibition | inhibition, % at 25 µM | 330,000 compounds, 0.27% hits | AID 434955;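 further: growth measured after seven days incubation then overnight dye step; 0% = bacteria only wells and 100% = bacteria with antibiotic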
Yp Topo-I inh – Y. pestis Topo-I inhibition via cleavage products. Y. pestis Topo-I cleavage product accumulation, plate reader. activity, % at 10 µM. 360,000 compounds, 0.064% hits; in the data active means activity above about 50%, passing the limit was not always enough; inconclusive means no clear call, values can overlap the other calls
GFP chromo cs – counter-screen GFP chromophore formation inhibition; EC50, µM; cell-free GFP chromophore formation, fluorescence; shares compounds with RecA intein inh; 2,100 compounds, 83% hits; AID 434968
BioA inh-2 – Mtb BioA enzyme inhibition; shares compounds with BioA inh-1; purified BioA enzyme, plate reader, dose response; max activity, %; 310 tested, under 10 active;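 further: top concentration of the dilution series was 10 µM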
HepG2 cytotox – cytotoxicity in HepG2 cells; shares compounds with BioA inh-1; max activity, %; 310 tested, under 10 active; plate reader
3T3 cytotox 5 – kills NIH3T3 cells; shares compounds with BioA inh-1; NIH3T3 cytotoxicity, plate reader; activity change, negative = cytotoxicity, % at 26 µM; 310 tested, under 10 active
CCHF vOTU inh-2 – confirmation of CCHF virus vOTU protease inhibitors; shares compounds with CCHF vOTU inh-1; Recombinant CCHFV vOTU, Pep-AMC fluorescence; inhibition, % at 11.5 µM; 1,900 compounds, 17% hits; AID 686976; in the data active means inhibition above about 30%
An asterisk follows results filed as active; i = inactive; ? = inconclusive; · = no result shown; [ ] = another dose, or the depositor's remark. Rows were chosen to be rich in hits. Some 1.1% of all compounds tested hit in one or more screens of this group. Unless noted, how the calls were made is not given here.

SMILES	RecA intein inh	BJeLR lethal	BioA inh-1	CCHF vOTU inh-1	Mtb betalactam	Yp Topo-I inh	BioA inh-2	HepG2 cytotox	3T3 cytotox 5	others
CCNC(=O)[C@H]1[C@H](CO)[C@H]2Cn3c(ccc(-c4cccc(F)c4)c3=O)[C@H]2N1C(=O)Cc1cccnc1	·	·	41.9*	·	·	·	-4.6	i	-0.4
Cc1ccc(Cc2c(C)nc3nc(SCC(=O)N4CCC5(CC4)OCCO5)nn3c2C)cc1	1.7	-2.1	·	-9.0	2.3	31.2	·	·	·
Cc1ccc(-n2ncc3c2CC(C)(C)CC3NC(=O)CCc2cccnc2)cc1 (stereo unspecified)	0.8	-1.4	44.7*	-2.5	1.1	10.6	-7.5	-11.9	7.4
CC(=O)[C@@]1(O)CC[C@H]2[C@@H]3CCC4=CC(=O)CC[C@]4(C)[C@H]3CC[C@@]21C	1.2	1.9	0.4	-1.0	2.6	9.5	·	·	·
COc1ccc(NC(=O)Nc2ccc3c(c2)[C@@H]2C[C@H](CC(=O)NCc4ccccc4F)O[C@@H](CO)[C@@H]2O3)cc1	·	·	0.6	·	·	·	·	·	·
COc1ccccc1C#Cc1ccc2c(c1)O[C@@H](CN(C)Cc1ccccc1)[C@H](C)CN([C@H](C)CO)S2(=O)=O	·	·	-0.1	·	·	·	·	·	·
O=C(O)CSc1ncnc2scc(-c3ccc(Br)cc3)c12	0.6	2.1	44.9*	-3.8	-0.2	-3.8	-6.0	19.2	-3.1
CC(=O)N(C)C[C@H]1Oc2cc(C#Cc3ccccc3)ccc2S(=O)(=O)N([C@@H](C)CO)C[C@@H]1C	·	·	-0.2	·	·	·	·	·	·
O=C(c1ccncc1)N1CC[C@H]2[C@H](CO)Nc3ccc(Br)cc3[C@H]21	·	·	58.7*	·	·	·	11.9	i	-6.8[23.5 µM]
Cc1c(OC(C)C(=O)NCc2ccccn2)ccc2c3c(c(=O)oc12)CCC3 (stereo unspecified)	0.2	6.4	43.1*	-6.7	99.2	2.2	-8.0	-5.1	-2.8
CN1C(=O)c2cc(NC(=O)C3CC3)ccc2OC[C@@H]2O[C@H](CC(=O)NCCc3ccncc3)CC[C@H]21	·	·	-3.5	·	·	·	·	·	·
CCC(C(=O)NCc1ccco1)N(C(=O)CNS(=O)(=O)c1ccccc1)c1ccc(F)cc1 (stereo unspecified)	0.4	-6.6	-1.4	11.8	5.4	4.6	·	·	·
O=C(Nc1nccs1)[C@H]1[C@H](CO)[C@H]2Cn3c(ccc(-c4cccnc4)c3=O)[C@H]2N1CC1CCCC1	·	·	51.7*	·	·	·	-6.3	i	14.1
Cn1ncc2cc3c(Nc4ccc(Cl)cc4)cccc3nc21	·	·	81.4*	-0.3	·	·	-4.2	-9.1	-2.9
COc1ccc(NC(=O)N(C)C[C@H]2Oc3c(NS(=O)(=O)c4ccc(F)cc4)cccc3C(=O)N([C@@H](C)CO)C[C@H]2C)cc1	·	·	3.4	·	·	·	·	·	·
O=C(C[C@@H]1CC[C@@H](NC(=O)c2ccncc2)[C@@H](CO)O1)Nc1ccccc1	·	·	-0.5	·	·	·	·	·	·
CC1(C(=O)NCc2cccc3ccccc23)CCN1Cc1ccc2ccccc2c1 (stereo unspecified)	·	·	-1.2	4.2	·	31.3	·	·	·
Cc1ccc(Cc2c(C)nc3nc(SCC(=O)NCc4ccco4)nn3c2C)cc1	4.7	6.0	49.6*	-9.4	-1.7	17.2	-5.9	11.6	0.4
Cc1nc2nc(SCC(=O)NCc3ccco3)nn2c(C)c1Cc1c(F)cccc1Cl	2.3	-7.7	47.8*	2.8	-4.1	20.6	3.1	22.0	-1.1
CO[C@@H]1CN(C)C(=O)c2cc(NC(=O)Nc3c(C)noc3C)ccc2OC[C@H](C)N(C)C[C@@H]1C	·	·	-5.3	·	·	·	·	·	·
O=C(C[C@@H]1C[C@@H]2c3cc(NC(=O)C4CCOCC4)ccc3O[C@@H]2[C@H](CO)O1)NCCN1CCCCC1	·	·	-1.4	·	·	·	·	·	·
CC(C)C#Cc1ccc([C@@H]2[C@@H](CO)N(C(=O)CN(C)C)[C@H]2C#N)cc1	·	·	-1.4	·	·	·	·	·	·
C[C@H]1CN([C@@H](C)CO)S(=O)(=O)c2ccc(C#CCN(C)C)cc2O[C@H]1CN(C)C(=O)CC1CC1	·	·	-0.9	·	·	·	·	·	·
COCCOC(=O)N1C(=O)[C@@]2(c3cc(C#Cc4ccc(OC)cc4)ccc31)[C@H](c1ccc(OCCO)cc1)N1[C@H](c3ccccc3)[C@H](c3ccccc3)OC(=O)[C@H]1[C@@H]2C(=O)N1CCN(c2ncccn2)CC1	·	·	-0.4	·	·	·	·	·	·
C[C@H]1CN([C@@H](C)CO)C(=O)c2cc(NC(=O)Nc3ccc(F)cc3)ccc2O[C@H]1CN(C)Cc1ccc(C(=O)O)cc1	·	·	-1.2	·	·	·	·	·	·
SMILES	RecA intein inh	BJeLR lethal	BioA inh-1	CCHF vOTU inh-1	Mtb betalactam	Yp Topo-I inh	BioA inh-2	HepG2 cytotox	3T3 cytotox 5	others
CCCCC[C@@H](C)N1C[C@@H](COCc2ccccc2)Oc2cc(N3CC[C@H](O)C3)ccc2S1(=O)=O	·	·	·	25.5	·	·	·	·	·
Cc1[nH]nc2c1C(Cc1ccccc1)C(C#N)=C(N)O2 (stereo unspecified)	26.8	-0.2	0.0	2.7	-4.6	-5.6	·	·	·
O=C(N[C@H]1CC[C@@H](CCn2cc(-c3cccnc3)nn2)O[C@H]1CO)c1ccccc1F	·	·	46.7*	·	·	·	3.1	i	1.5
COc1ccccc1S(=O)(=O)N1CC[C@@H]2[C@H](CO)Nc3ccc(-c4ccccc4)cc3[C@@H]21	·	·	43.2*	·	·	·	5.0	i	-4.3[23.5 µM]
Cc1ccc(S(=O)(=O)Nc2ccc(O)c3ccccc23)c(C)c1	96.8*	9.4	-0.8	66.2*	4.2	-7.6	·	·	·	GFP chromo cs=0.226*;CCHF vOTU inh-2=-18.9
Cc1cnc(C(=O)NC2CC(C)(C)Cc3c2cnn3-c2cccc(F)c2)cn1 (stereo unspecified)	0.1	11.4	63.0*	23.3	4.3	24.2	-3.7	20.1	3.0
O=C(C1CC1)N1[C@H](CO)[C@H]2c3ccccc3NC[C@H]21	·	·	2.6	·	·	·	·	·	·
CCOc1cc(/C=C2/SC(=S)N(CC(=O)O)C2=O)ccc1OC(=O)c1cccs1	16.1	2.6	3.4	18.9	2.3	12.3	·	·	·
Cc1[nH]nc2c1C(c1cnn(C)c1)C(C#N)=C(N)O2 (stereo unspecified)	76.3*	-17.0	·	-1.6	-3.4	4.1	·	·	·	GFP chromo cs=22.9*
Cc1[nH]nc2c1C(CC(C)C)C(C#N)=C(N)O2 (stereo unspecified)	72.2*	6.0	1.2	0.8	-1.6	-3.0	·	·	·	GFP chromo cs=20.5*
O=C(Nc1cccnc1)c1ccc(Cl)c(Cl)c1	·	-1.4	59.5*	-10.4	1.1	-9.7	-6.0	12.9	1.5
COc1ccc(N2C(=O)c3ccccc3C2=O)cc1	1.8	3.6	0.2	-7.1	28.3	-0.4	·	·	·
COc1ccccc1NC(=O)N[C@@H]1CC[C@H](CCn2cc(-c3cccnc3)nn2)O[C@H]1CO	·	·	56.7*	·	·	·	5.0	i	-8.8
CCNC(=O)C[C@H]1CC[C@@H]2[C@@H](COc3ccc(NC(=O)Nc4cccc(F)c4)cc3C(=O)N2C)O1	·	·	41.7*	·	·	·	5.9	i	-4.4
